# Data taken from PubChem BioAssay AID1159580 (chemical genetic matrix, 2015).
# Hit rate of the full screen: of about 5,500 compounds, about 2,000 (36%) were called active. About 18% were inconclusive and are not listed. The list shows a part of the results. Values without a mark were called inactive. No stated cut-off is given here; in the data, active means normalized growth mostly below about 0.91 (no sharp cut-off); inconclusive means no clear call, values can overlap the other calls; inactive means mostly above about 0.92.
# Test: chemical genetic growth profiling, strain panel (AID 1159580);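 further: tested at 20 µM; growth read once vehicle control cultures reached saturation at 30 °C; 1 = growth at the plate median or of vehicle wells; lower values mean less growth of the strain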
# Conditions: growth OD
smiles,measurement,setting,value
CC1(C)C2CC[C@]3(C)C(C(=O)C=C4[C@H]5C[C@@](C)(C(=O)O)CC[C@]5(C)CC[C@]43C)[C@@]2(C)CC[C@@H]1O (some centres not stated),normalized growth,"S. cerevisiae deletion strains, locus YJR075W, strain HOC1, hits give low values",1.05
same,normalized growth,"S. cerevisiae deletion strains, locus YKL009W, strain mrt4, hits give low values",0.921
same,normalized growth,"S. cerevisiae deletion strains, locus YKL068W, hits give low values",1.02
same,normalized growth,"S. cerevisiae deletion strains, locus YKL085W, strain MDH1 (second series), hits give low values",1.02
same,normalized growth,"S. cerevisiae deletion strains, locus YKL085W, strain MDH1, hits give low values",1.02
same,normalized growth,"S. cerevisiae deletion strains, locus YKL160W, strain elf1, hits give low values",0.95
same,normalized growth,"S. cerevisiae deletion strains, locus YKL190W, strain CNB1, hits give low values",1.04
same,normalized growth,"S. cerevisiae deletion strains, locus YKR001C, strain vps1, hits give low values",0.996
same,normalized growth,"S. cerevisiae deletion strains, locus YKR026C, strain gcn3, hits give low values",1.03
same,normalized growth,"S. cerevisiae deletion strains, locus YKR091W, strain srl3, hits give low values",1.01
same,normalized growth,"S. cerevisiae deletion strains, locus YLL001W, strain dnm1, hits give low values",0.867 (active)
same,normalized growth,"S. cerevisiae deletion strains, locus YLL026W, hits give low values",0.979
same,normalized growth,"S. cerevisiae deletion strains, locus YLL041C, strain sdh2, hits give low values",1.01
same,normalized growth,"S. cerevisiae deletion strains, locus YLR027C, strain aat2, hits give low values",0.899 (active)
same,normalized growth,"S. cerevisiae deletion strains, locus YLR039C, strain RIC1, hits give low values",1.1
same,normalized growth,"S. cerevisiae deletion strains, locus YLR058C, strain SHM2, hits give low values",1.03
same,normalized growth,"S. cerevisiae deletion strains, locus YLR102C, strain apc9, hits give low values",1.01
same,normalized growth,"S. cerevisiae deletion strains, locus YLR113W, strain HOG1, hits give low values",1.01
same,normalized growth,"S. cerevisiae deletion strains, locus YLR221C, strain rsa3, hits give low values",0.917
same,normalized growth,"S. cerevisiae deletion strains, locus YLR258W, strain gsy2, hits give low values",0.953
same,normalized growth,"S. cerevisiae deletion strains, locus YLR262C, strain YPT6 (second series), hits give low values",0.702 (active)
same,normalized growth,"S. cerevisiae deletion strains, locus YLR262C, strain YPT6, hits give low values",1.04
same,normalized growth,"S. cerevisiae deletion strains, locus YLR268W, strain sec22, hits give low values",0.944
same,normalized growth,"S. cerevisiae deletion strains, locus YLR320W, strain mms22, hits give low values",0.871 (active)
same,normalized growth,"S. cerevisiae deletion strains, locus YLR330W, strain CHS5, hits give low values",1.04
same,normalized growth,"S. cerevisiae deletion strains, locus YLR342W, strain FKS1 (second series), hits give low values",1.03
same,normalized growth,"S. cerevisiae deletion strains, locus YLR342W, strain FKS1, hits give low values",1.01
same,normalized growth,"S. cerevisiae deletion strains, locus YLR357W, strain rsc2, hits give low values",1.05
same,normalized growth,"S. cerevisiae deletion strains, locus YLR370C, strain arc18, hits give low values",1.01
same,normalized growth,"S. cerevisiae deletion strains, locus YLR371W, strain rom2, hits give low values",1
same,normalized growth,"S. cerevisiae deletion strains, locus YLR384C, strain iki3, hits give low values",1.02
same,normalized growth,"S. cerevisiae deletion strains, locus YLR418C, strain cdc73, hits give low values",1.03
same,normalized growth,"S. cerevisiae deletion strains, locus YML016C, strain PPZ1, hits give low values",1.05
same,normalized growth,"S. cerevisiae deletion strains, locus YML032C, strain rad52, hits give low values",0.991
same,normalized growth,"S. cerevisiae deletion strains, locus YML120C, strain ndi1, hits give low values",0.993
same,normalized growth,"S. cerevisiae deletion strains, locus YML124C, strain tub3, hits give low values",1.02
same,normalized growth,"S. cerevisiae deletion strains, locus YMR058W, strain fet3, hits give low values",0.984
same,normalized growth,"S. cerevisiae deletion strains, locus YMR078C, strain ctf18, hits give low values",1.01
same,normalized growth,"S. cerevisiae deletion strains, locus YMR125W, strain sto1, hits give low values",1.02
same,normalized growth,"S. cerevisiae deletion strains, locus YMR129W, hits give low values",1.01
same,normalized growth,"S. cerevisiae deletion strains, locus YMR205C, strain PFK2, hits give low values",0.843 (active)
same,normalized growth,"S. cerevisiae deletion strains, locus YMR223W, strain ubp8, hits give low values",0.994
same,normalized growth,"S. cerevisiae deletion strains, locus YMR231W, strain pep5, hits give low values",0.984
same,normalized growth,"S. cerevisiae deletion strains, locus YMR263W, strain SAP30, hits give low values",1.03
same,normalized growth,"S. cerevisiae deletion strains, locus YMR307W, strain GAS1, hits give low values",1.02
same,normalized growth,"S. cerevisiae deletion strains, locus YNL067W, strain RPL9B, hits give low values",0.98
same,normalized growth,"S. cerevisiae deletion strains, locus YNL071W, strain lat1, hits give low values",0.603 (active)
same,normalized growth,"S. cerevisiae deletion strains, locus YNL128W, strain TEP1, hits give low values",1.04
same,normalized growth,"S. cerevisiae deletion strains, locus YNL153C, strain GIM3, hits give low values",0.982
same,normalized growth,"S. cerevisiae deletion strains, locus YNL183C, strain NPR1, hits give low values",0.946
same,normalized growth,"S. cerevisiae deletion strains, locus YNL209W, strain ssb2, hits give low values",0.971
same,normalized growth,"S. cerevisiae deletion strains, locus YNL233W, strain BNI4, hits give low values",1.03
same,normalized growth,"S. cerevisiae deletion strains, locus YNL248C, strain rpa49, hits give low values",0.926
same,normalized growth,"S. cerevisiae deletion strains, locus YNL250W, strain rad50, hits give low values",1.01
same,normalized growth,"S. cerevisiae deletion strains, locus YNL271C, strain bni1, hits give low values",1.01
same,normalized growth,"S. cerevisiae deletion strains, locus YNL298W, strain CLA4, hits give low values",0.965
same,normalized growth,"S. cerevisiae deletion strains, locus YNL307C, strain MCK1, hits give low values",1.02
same,normalized growth,"S. cerevisiae deletion strains, locus YNL322C, strain KRE1 (second series), hits give low values",1.01
same,normalized growth,"S. cerevisiae deletion strains, locus YNL322C, strain KRE1, hits give low values",1.05
same,normalized growth,"S. cerevisiae deletion strains, locus YNR049C, strain mso1, hits give low values",1.01
same,normalized growth,"S. cerevisiae deletion strains, locus YNR052C, strain pop2, hits give low values",0.999
same,normalized growth,"S. cerevisiae deletion strains, locus YOL006C, strain TOP1, hits give low values",1.09
same,normalized growth,"S. cerevisiae deletion strains, locus YOL012C, strain htz1",1.33
same,normalized growth,"S. cerevisiae deletion strains, locus YOL147C, strain pex11, hits give low values",1.02
same,normalized growth,"S. cerevisiae deletion strains, locus YOR001W, strain rrp6, hits give low values",1.01
same,normalized growth,"S. cerevisiae deletion strains, locus YOR061W, strain CKA2, hits give low values",1.04
same,normalized growth,"S. cerevisiae deletion strains, locus YOR069W, strain VPS5, hits give low values",1.04
same,normalized growth,"S. cerevisiae deletion strains, locus YOR070C, strain gyp1, hits give low values",0.905 (active)
same,normalized growth,"S. cerevisiae deletion strains, locus YOR080W, strain dia2, hits give low values",1.02
same,normalized growth,"S. cerevisiae deletion strains, locus YOR083W, strain WHI5, hits give low values",0.915
same,normalized growth,"S. cerevisiae deletion strains, locus YOR106W, strain vam3, hits give low values",0.76 (active)
same,normalized growth,"S. cerevisiae deletion strains, locus YOR136W, strain idh2, hits give low values",1.01
same,normalized growth,"S. cerevisiae deletion strains, locus YOR144C, strain elg1, hits give low values",1.02
same,normalized growth,"S. cerevisiae deletion strains, locus YOR184W, strain ser1, hits give low values",0.898
same,normalized growth,"S. cerevisiae deletion strains, locus YOR231W, strain MKK1, hits give low values",1
same,normalized growth,"S. cerevisiae deletion strains, locus YOR265W, strain rbl2, hits give low values",0.995
same,normalized growth,"S. cerevisiae deletion strains, locus YOR270C, strain vph1, hits give low values",0.638 (active)
same,normalized growth,"S. cerevisiae deletion strains, locus YOR290C, strain snf2, hits give low values",0.944
same,normalized growth,"S. cerevisiae deletion strains, locus YOR316C, strain cot1, hits give low values",1.01
same,normalized growth,"S. cerevisiae deletion strains, locus YPL051W, strain arl3, hits give low values",0.892 (active)
same,normalized growth,"S. cerevisiae deletion strains, locus YPL055C, strain LGE1, hits give low values",1.05
same,normalized growth,"S. cerevisiae deletion strains, locus YPL078C, strain atp4, hits give low values",0.869 (active)
same,normalized growth,"S. cerevisiae deletion strains, locus YPL106C, strain sse1, hits give low values",1.17 [resistant] (active)
same,normalized growth,"S. cerevisiae deletion strains, locus YPL240C, strain hsp82, hits give low values",0.97
same,normalized growth,"S. cerevisiae deletion strains, locus YPL241C, strain CIN2, hits give low values",1.05
same,normalized growth,"S. cerevisiae deletion strains, locus YPL256C, strain CLN2, hits give low values",1.03
same,normalized growth,"S. cerevisiae deletion strains, locus YPR119W, strain clb2, hits give low values",1.02
same,normalized growth,"S. cerevisiae deletion strains, locus YPR141C, strain kar3, hits give low values",1.02
same,normalized growth,"S. cerevisiae deletion strains, locus YPR163C, strain tif3, hits give low values",1.02
same,normalized growth,"S. cerevisiae deletion strains, locus YPR167C, strain met16, hits give low values",1.02
same,normalized growth,"S. cerevisiae deletion strains, strain wtn01, hits give low values",0.976
same,normalized growth,"S. cerevisiae strains, strain wild type, hits give low values",1.02
